# Screens as filed in PubChem.
# Hits are enriched below; roughly 1.6% of the tested compounds scored in any of these assays.
# RecA splice inh = Mtb RecA intein splicing inhibition; P9WHJ3; cell-free RecA intein splicing, fluorescence; inhibition, % (test concentration not listed); actives 0.75% (n = 290,000); AID 2221; in the data active = inhibition above about 30%;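 note: 0% = vehicle wells and 100% = reference inhibitor control wells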
# BJeLR viability = BJeLR cell viability loss; actives 0.17% (n = 300,000); BJeLR (HRASV12) viability, CellTiter-Glo ATP luminescence, 48 h; inhibition, % (concentration not given with the values); in the data active = inhibition above about 50%
# Mtb hypoxia inh = Mtb hypoxia fluorescent reporter inhibition. M. tuberculosis hypoxia-regulated fluorescent reporter, fluorescence. AID 1159583. actives 0.1% (n = 300,000). fluorescence inhibition, % (no concentration beside the values); in the data active = fluorescence inhibition mostly above about 23%, no sharp cut-off; inactive = mostly below about 17%
# ugtP null kill = growth inhibition of S. aureus ugtP deletion strain; S. aureus RN4220 ugtP deletion, OD600 growth, 16 h; growth inhibition, % (no concentration beside the values); actives 0.54% (n = 330,000); AID 1259309; in the data active = growth inhibition above about 68%;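 note: plate controls were untreated wells for no effect and antibiotic for full effect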
# Sa RN4220 lethal = S. aureus RN4220 growth inhibition. OD600, 16 h. AID 1259311. inhibition, % (test concentration not listed). actives 0.33% (n = 330,000); in the data active = inhibition above about 85%;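 note: plate controls were untreated cells for no effect and reference antibiotic for full effect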
# CCHF vOTU inh-1 = CCHFV vOTU protease inhibition | Pep-AMC fluorescence | inhibition, % at 11.5 µM | actives 0.55% (n = 370,000); note: 0% = vehicle wells with enzyme and 100% = no enzyme wells
# CCHF vOTU inh-2 = CCHFV vOTU protease inhibition, confirmation | actives 17% (n = 1,900) | shares compounds with CCHF vOTU inh-1 | Recombinant CCHFV vOTU, Pep-AMC fluorescence | inhibition, % at 11.5 µM
# An asterisk follows results filed as active; nt = no result shown. Cut-off read from the data, not from the text of the source, unless noted: active = inhibition above about 30%; inactive = the rest.
SMILES,RecA splice inh,BJeLR viability,Mtb hypoxia inh,ugtP null kill,Sa RN4220 lethal,CCHF vOTU inh-1,CCHF vOTU inh-2
C=CCC(CC(=O)NC(CO)Cc1ccccc1)C(=O)NCCOC(=O)C(CC=C)CC(=O)OC(C)(C)C (configuration not stated),nt,nt,4,4,5,nt,nt
COC(=O)[C@]12C[C@H](CC(=O)NCCCCc3ccccc3)C(=O)N(CCC3=CCCCC3)C1=C[C@H](C(C)C)O[C@@H]2C1CC1,nt,nt,nt,nt,nt,37*,2
CCCC[C@@H]1C=C(C(=O)O)[C@H](c2ccc(Cl)c(Cl)c2)N1S(=O)(=O)c1ccc(C)cc1,nt,nt,-7,11,22,32*,21
Cc1cccc(NC(=O)c2nc[nH]c2C(=O)NC(Cc2ccccc2)C(=O)OCc2ccccc2)c1 (configuration not stated),nt,nt,4,5,-7,nt,nt
Cc1ccc(NC(=O)CCC(=O)N/N=C/c2cc([N+](=O)[O-])ccc2O)cc1,-2,-2,nt,nt,nt,-11,nt
CCOC(=O)N(C)c1c(CC)nc2c(OCCC3CCCCC3)cccn12,nt,nt,nt,nt,nt,30*,6
O=C1CC(c2ccc(OCCCCCOc3ccc(C4CC(=O)NC4=O)cc3)cc2)C(=O)N1 (configuration not stated),0,5,2,-5,3,5,nt
CC1=C(C(=O)N(C)C)CC(CC(=O)NC(c2ccccc2)c2ccccc2)C(=O)N1Cc1ccc(F)cc1 (configuration not stated),nt,nt,nt,nt,nt,34*,-15
O=C(Nc1ccc(F)cc1)c1ccccc1Oc1ccc(C(F)(F)F)cc1[N+](=O)[O-],7,11,-7,-15,-1,31*,-5
CCS(=O)(=O)c1ccc(O)c(NC(=O)c2cc(-c3ccccn3)nc3ccccc23)c1,nt,nt,-1,-6,1,32*,-17
COC(=O)C(Cc1ccc(O)cc1)NC(=O)Cn1ccc(NC(=O)OCc2ccccc2)nc1=O (configuration not stated),nt,nt,2,-12,0,nt,nt
CCCCCCCCN1C(=O)[C@H](CC(=O)N2CCCC2)C[C@@]2(C(=O)OCC)CCCC=C12,nt,nt,nt,nt,nt,34*,20
CCOC(=O)NN=Cc1sccc1C,nt,nt,3,-9,-5,nt,nt
CCc1ccc([C@H]2C(C(=O)O)=C[C@@H](CC3CCCC3)N2S(=O)(=O)c2ccc(C)cc2)cc1,nt,nt,-1,-19,22,47*,13
Cc1cc(C)c(S(=O)(=O)/N=C2\C=C(NS(=O)(=O)c3ccccc3)C(=O)c3ccccc32)c(C)c1,4,3,nt,nt,nt,20,nt
COC(=O)[C@]12C[C@H](CC(=O)NCc3cccc(C(F)(F)F)c3)C(=O)N(Cc3ccco3)C1=C[C@H](C(C)(C)C)O[C@@H]2C,nt,nt,nt,nt,nt,32*,5
Cc1onc(-c2ccccc2)c1C(=O)N/N=C/c1ccc(O)c([N+](=O)[O-])c1,-2,2,nt,nt,nt,33*,-11
O=C1CCC(O)CCN1CCC(Sc1ccc(Br)cc1)c1ccccc1 (configuration not stated),nt,nt,2,10,4,nt,nt
c1ccc(OCc2nnc3n2CCCCC3)cc1,1,8,7,2,0,-2,nt
CC[C@@]12C(=O)N(c3cccc(Br)c3)C(=O)N1C(c1cccc(C)c1)C1C(=O)N(Cc3ccccc3)C(=O)C12 (some centres not stated),nt,nt,3,-18,5,nt,nt
COc1ccc(N2CC(C(=O)Nc3nnc(C4CCCCC4)s3)CC2=O)cc1 (configuration not stated),0,2,11,15,0,30*,5
CCSc1nc(-c2ccccc2)cc(=O)[nH]1,nt,nt,1,-1,4,31*,-12
Cc1cc(-c2ccccc2)cc(-c2ccccc2)[n+]1CCc1ccccc1,2,18,20,-7,6,3,nt
CC1(C)CC(=O)C2=C(C1)c1c(ccc3ccccc13)NC2c1cc([N+](=O)[O-])cc([N+](=O)[O-])c1O (configuration not stated),11,-7,1,90*,95*,44*,14
CC(=O)C1=C(C)N(CC2CC2)C(=O)NC1c1cccs1 (configuration not stated),nt,nt,3,-1,7,nt,nt
S=C(NCc1ccccn1)Nc1cccc(Cl)c1,3,-1,5,-12,6,-5,nt
CCOc1ccc(CNC(=S)N/N=C\c2ccc([N+](=O)[O-])cc2)cc1,-3,-1,nt,nt,nt,10,nt
CCN1C(=O)[C@H]2[C@@H](c3ccc(OC)cc3)N[C@]3(CCCN(Cc4cccn4C)C3=O)[C@H]2C1=O,nt,nt,nt,nt,nt,30*,-2
Fc1ccc(-c2nc3c(Cl)cc(C(F)(F)F)cn3c2Cc2cccc(F)c2)cc1,nt,nt,nt,nt,nt,-3,nt
